Assay outcomes: PubChem BioAssay, National Center for Advancing Translational Sciences (NCATS)
Only some compounds are listed: those with a hit (about 7.5% of all), similar ones and a draw of the others.
ELG1 genotox – inducers of genotoxicity in HEK293T ELG1-luciferase cells; HEK293T ELG1-luciferase reporter, luminescence, 16 h; Potency, µM (titrated, usually from 46 µM), without a hit: top-dose activity change, positive = activation, most hits filed as activators; 330,000 tested, 1.3% active; AID 504466; further: % of control where 0% means no effect; nearly all actives have a fitted effect of over 60% in size
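HEK293T cells expressing luciferase-tagged ELG1 were exposed to compound or DMSO vehicle for 16 hr at 37 °C and 5% CO2. Luciferase activity was then measured with ONE-Glo after 30 min at room temperature.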
SMN2 splice up – SMN2 splice variant enhancement | HEK293 SMN2-luciferase splicing reporter, luminescence, 30-36 h | Potency, µM (top dose mostly 46.1 µM), for inactives: at the highest dose activity change, positive = activation, actives largely listed as activators | 210,000 tested, 2.8% active | AID 1458; further: % of control where 0% means no effect; nearly all actives have a fitted effect of over 55% in size
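HEK293 cells carry an SMN2 minigene-luciferase reporter in which exon 7 inclusion puts luciferase in frame. Cells were seeded at 2000 cells/well, attached for 10-12 hours, then exposed to compounds for 30-36 hours at 37C before ONE-Glo luminescence.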
Rab9 promoter act – activators of Rab9 promoter; 320,000 tested, 2.8% active; Potency, µM (highest dose often 9.22 µM), for the others: at the top dose activation, negative = inhibition, actives largely listed as activators; Huh7 Rab9 promoter-luciferase reporter, luminescence, 24 h; further: % of control where 0% means no effect; nearly all actives have a fitted effect of over 60% in size
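Luciferase signal after 10 min detection reagent at ambient indicates Rab9 promoter upregulation; stably transfected Huh7 cells were treated 24 h with compound in DMSO at 37 °C, 5% CO2.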
NPC1 prom act – activates the NPC1 promoter; 320,000 tested, 2.4% active; Huh7 NPC1 promoter luciferase reporter, 24 h; Potency, µM (series often up to 9.22 µM), for inactives: at the highest dose activation, most hits filed as activators; further: % of control where 0% means no effect; nearly all actives have a fitted effect of over 60% in size
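Luminescence read-out of NPC1 promoter-driven luciferase in stably transfected Huh7 cells; compounds delivered in DMSO and left 24 h at 37C, 5% CO2, qHTS titration format.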
FLuc counter – inhibits or activates purified firefly luciferase, miR-21 counter-screen; P08659; purified FLuc, Km substrates, luminescence inhibition; Potency, µM (doses to about 57.5 µM), for the others: at the top dose activity change, negative = inhibition, usual class: inhibitors; 360,000 tested, 6.9% active;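 further: plate controls were vehicle for no effect and reference inhibitor for full effect; nearly all actives have a fitted effect of over 55% in size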
Target sequence (P08659 whole entry, looked up): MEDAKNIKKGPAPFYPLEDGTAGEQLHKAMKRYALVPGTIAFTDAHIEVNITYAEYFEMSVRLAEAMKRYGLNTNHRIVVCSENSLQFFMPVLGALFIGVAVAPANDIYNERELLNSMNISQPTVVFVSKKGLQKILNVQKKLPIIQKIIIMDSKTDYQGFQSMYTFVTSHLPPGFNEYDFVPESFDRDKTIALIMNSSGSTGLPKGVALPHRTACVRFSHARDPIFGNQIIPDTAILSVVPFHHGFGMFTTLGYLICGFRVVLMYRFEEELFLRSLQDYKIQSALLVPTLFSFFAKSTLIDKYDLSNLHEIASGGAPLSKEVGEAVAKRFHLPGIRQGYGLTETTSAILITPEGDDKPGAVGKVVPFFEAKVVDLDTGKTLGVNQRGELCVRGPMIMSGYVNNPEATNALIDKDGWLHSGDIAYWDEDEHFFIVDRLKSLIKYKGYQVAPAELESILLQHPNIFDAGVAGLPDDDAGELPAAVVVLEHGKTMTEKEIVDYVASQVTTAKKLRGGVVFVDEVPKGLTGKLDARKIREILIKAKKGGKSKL
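Purified P. pyralis luciferase (10nM final) with 10uM D-luciferin and 10uM ATP (Km levels) in 50mM Tris acetate pH 7.5, 10mM Mg acetate, 0.01% Tween-20, 0.05% BSA; qHTS 6-point titration, ~60 µM downward; luminescence read.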
Active calls of the source: *; ? = inconclusive; nt = no result given; [ ] = remark or other dose. The call rests on the fitted dose curve; in most records, active means well fitted curve in the direction sought with a large enough effect; inconclusive means small, poorly fitted or top-dose-only effect, or another doubt; inactive means no such curve, though single readings can be large; an effect the other way counts as inactive or inconclusive. Potency means the concentration at half of the fitted maximal effect.

SMILES | ELG1 genotox | SMN2 splice up | Rab9 promoter act | NPC1 prom act | FLuc counter
OC1=C(O)c2nc3cc(F)ccc3nc21 | -1% | nt | -1% | -1% | -2%
O=S(=O)(Cc1noc(-c2ccc(Cl)cc2)n1)Cc1ccco1 | 8% | nt | 26% | 21% | ?
Cc1ccc2c(CC(=O)N3CCN(c4ccccc4)CC3)coc2c1 | 0% | -9% | -2% | 2% | -4%
COc1cccc(N2CCN(C(=O)CNC(=O)c3sc4ccccc4c3Cl)CC2)c1 | 0% | nt | 1% | -1% | ?
CCCCOc1ccc(-c2cc(C(=O)NNC(=S)NCC)c3ccccc3n2)cc1 | ? | 3.2µM* | ? | ? | 0.076µM*
COc1ccc2c(c1OC)C(=O)N(c1cccc(C(F)(F)F)c1)C2 | ? | 13µM* | 4.5µM* | ? | 5.4µM*
Fc1ccccc1Nc1nc2c(s1)CCc1ccccc1-2 | 8.2µM* | ? | 3.2µM* | ? | 1.9µM*
COc1ccccc1NC(=O)Nc1sccc1-c1nc2ccccc2s1 | -5% | nt | -3% | 9% | ?
CCOc1cccc(C(=O)Nc2cc(C)c(O)c(-c3nc4ncccc4o3)c2)c1 | nt | 6% | nt | nt | ?
O=c1c2c3c(sc2ncn1/N=C/c1ccncc1)CCCC3 | -2% | 4% | 0% | 0% | ?
Cc1ccc(/C(N)=N/OC(=O)C23CC4CC(CC(C4)C2)C3)cc1 | 4% | -15% | ? | 24% | 9.5µM*
NC(=O)c1ccsc1NC(=O)COC(=O)c1cc(Cl)ccc1O | 0% | nt | -3% | -3% | 4.3µM*
Cc1cc(=O)[nH]c2ccc(S(=O)(=O)Nc3ccccc3)cc12 | 23µM* | nt | -1% | -4% | 5%
CCOc1ccc(S(=O)(=O)c2c(C(=O)c3ccc(C)cc3)cnc3cc4c(cc23)OCCO4)cc1 | 1% | -19% | -5% | 1% | 6%
COc1ccc(-c2cc(C(=O)Nc3cccc(O)c3)no2)cc1 | ? | nt | 4µM* | ? | 0.38µM*
O=C(N/N=C/c1cccc(NC(=O)c2ccc(Cl)cc2)c1)c1cccc(O)c1 | -3% | nt | 2.8µM* | 1.3µM* | 1.9µM*
O=C(Nc1ccc2oc(-c3cccnc3)nc2c1)c1ccc(Br)o1 | 8% | -26% | -1% | 6% | -11%
O=C1c2nc3cc(-c4ccccc4)[nH]n3c(=O)c2CN1Cc1ccccc1 | 0% | nt | -3% | -2% | -9%
N/C(=N\OC(=O)COc1ccccc1Cl)c1ccc(Cl)cc1 | ? | ? | 0% | -2% | ?
Cc1ccc(Cl)cc1N1CCN(C(=O)c2ccc(NC(=O)c3nsc4ccccc34)cc2)CC1 | nt | nt | nt | nt | 6µM*
CC1Cc2cc(/C=C3/SC(=S)N(C)C3=O)ccc2O1 (centres undefined) | ? | nt | ? | ? | 1.1µM*
CCC(=O)Nc1cc2nn(-c3ccccc3)nc2cc1Cl | 0.52µM* | 0.89µM* | 0.28µM* | 0.32µM* | 0.67µM*
Cc1ccc(-c2nn(-c3ccccc3)cc2C(=O)N2CCN(c3ccccn3)CC2)cc1 | -6% | 3% | 7% | -6% | 15µM*
O=C(CNC(=O)c1cn2ccccc2n1)Nc1ccc(F)c(F)c1 | 8.2µM* | nt | 2.2µM* | ? | 17µM*
O=C(N/N=C/C(Cl)=C\c1ccccc1)c1cnccn1 | ? | 13% | 22% | 21% | 11µM*
SMILES | ELG1 genotox | SMN2 splice up | Rab9 promoter act | NPC1 prom act | FLuc counter
COc1ccc(NC(=O)CCc2c(C)nn(-c3ccc(N4CCOCC4)nn3)c2C)cc1Cl | nt | nt | nt | nt | 21µM*
O=C(Nc1ccc2c(c1)CCC2)c1c(F)cccc1Cl | 9.2µM* | 14µM* | 1.3µM* | 1.6µM* | 9.5µM*
CCCc1ccc2oc(C(=O)N3CCC(O)CC3)c(C)c2c1 | ? | nt | 26% | 28% | ?
N/C(=N\OC(=O)CCc1ccccc1)c1ccccc1Cl | ? | 9% | 28% | 7% | 24µM*
COc1ccc(/C=C/c2nc(-c3ccccc3O)n[nH]2)cc1 | ? | 4µM* | 3.5µM* | 3.5µM* | 3.8µM*
CCN(CCn1cccn1)C(=O)c1cc(COc2cc(C)ccc2C)on1 | ? | nt | 3.5µM* | 3.5µM* | 9.5µM*
O=C(NCCN1C(=O)S/C(=C\c2cccc(Cl)c2Cl)C1=O)C1=COCCO1 | ? | nt | -7% | -29% | -14%
C=CC1=C2C=C(C3CC3)N(Cc3ccco3)C=C2C(=O)C(C)(OC(=O)c2ccco2)C1=O (centres undefined) | nt | 0%[9.22 µM] | nt | nt | nt
CCOc1cc(/C=N/N=C(N)N)ccc1OCc1ccc(Cl)cc1 | 1% | -62% | -5% | -5% | ?
N/C(=N\OC(=O)c1ccc2c(c1)OCO2)c1ccc([N+](=O)[O-])cc1 | ? | 26% | ? | ? | ?
O=C(O)c1ccnc2c(O)cccc12 | nt | nt | ? | 26% | -3%
Cc1cccc(-c2nc(CSc3nncn4c3cc3sccc34)c(C)o2)c1 | nt | nt | nt | nt | -2%
CCN(CC)S(=O)(=O)c1cccc(N=Nc2c(O)c3ccccc3oc2=O)c1 | -2% | nt | 16% | 28% | 27µM*
CCOC(=O)c1sc(NCCNc2nc(C)c(C(=O)OCC)s2)nc1C | 1% | 14% | -2% | -4% | 1%
COc1cccc(CNC(=O)CCS(=O)(=O)c2ccccc2Cl)c1 | 0% | nt | 2% | 15% | -1%
O=C(Oc1cccc(Nc2ncnc3ccccc23)c1)c1ccccc1Cl | ? | -42% | -8% | -6% | 17µM*
CCOC(=O)/C(C#N)=C/c1ccc(-c2ccccc2)o1 | nt | 0% | nt | nt | 9.5µM*
N=C1/C(=C/c2ccc(-c3cccc(C(=O)O)c3)o2)C(=O)N=C2SC=C(c3ccccc3)N12 | 2% | 17% | 25% | 0% | 24µM*
CC(C)(C)c1cc(/C=N/NC(=O)Cc2nc3ccccc3[nH]2)cc(C(C)(C)C)c1O | -3% | -13% | -4% | -2% | -1%
NS(=O)(=O)c1cc(C(=O)OCC(=O)c2ccc3c(c2)OCCO3)ccc1Cl | ? | -1% | 2.8µM* | 2.8µM* | 0.21µM*
O=C(O)c1ccc(N/N=C/c2cc3c(cc2[N+](=O)[O-])OCO3)cc1 | -20% | -26% | 6% | -2% | ?
O=C(/C=C/c1c(Cl)cccc1Cl)Nc1ccncc1 | ? | -22% | ? | 26% | 3µM*
COc1cc2nc(SCc3cccc(Cl)c3)n3nc(CCn4nc(C)cc4C)nc3c2cc1OC | nt | 3% | nt | nt | -1%
Cc1cc(C)nc(NC(=O)/C=C/c2ccc(Cl)cc2Cl)c1 | ? | 10% | 3.5µM* | ? | 7.6µM*
CCN1CC(CNCc2cn(-c3ccc(OC)cc3)nc2-c2ccccc2Cl)CC1=O (centres undefined) | 0% | nt | 3% | -6% | ?
SMILES | ELG1 genotox | SMN2 splice up | Rab9 promoter act | NPC1 prom act | FLuc counter
O=C1C(C2=NC(c3ccccn3)C3C(=O)N(c4ccc(OC(F)(F)F)cc4)C(=O)C23)=C(O)c2ccccc21 (centres undefined) | 2% | nt | -16% | -10% | 0%
CC(=O)Nc1ccc(NC(=O)C(C)OC(=O)CSCc2cccc(Cl)c2)cc1 (centres undefined) | 4% | nt | 0% | -1% | -2%
CC(=O)N(C)c1nnc(-c2ccccn2)s1 | ? | 20µM* | 15% | 27% | ?
CCCCN(CC)CCNC(=O)C1CCCN(c2ncnc3onc(C)c23)C1 (centres undefined) | nt | nt | nt | nt | -2%
CSc1ccc(S(=O)(=O)Nc2ccc3c(c2)OCCO3)cc1 | 0% | -43% | -2% | -3% | 2%
Cc1cc(N/C=C/C(=O)c2cccs2)ccc1F | 2.9µM* | 14µM* | 4µM* | ? | 0.95µM*
